High-throughput results (PubChem BioAssay)
HT1080 IDH1KD tx: qHTS for induction of synthetic lethality in tumor cells producing 2HG: qHTS for the HT-1080-IDH1KD cell line; HT-1080 IDH1 knockdown viability, ATP luminescence, 48 h; Potency, µM (titrated, usually from 46.1 µM), for inactives: at the highest dose activity, negative = toxicity, actives largely listed as cytotoxic; 360,000 compounds, 2% hits; AID 686971, 2013;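 note: potency is the fitted concentration of half-maximal effect; 0% = DMSO wells and -100% = cell-free medium wells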
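After a 2 h attachment period, IDH1KD HT-1080 cells took pin-transferred compound for 48 h at 37 °C; ATP-based luminescence after 10 min room-temperature reagent incubation reported viability.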
12-LOX inh: Primary qHTS assay for inhibitors of human arachidonate 12S-lipoxygenase (ALOX12): Round 2; Polyunsaturated fatty acid lipoxygenase ALOX12 (Homo sapiens), P18054; purified 12hLO, xylenol orange hydroperoxide absorbance; Potency, µM (titrated, usually from 108 µM), inactives show top-dose activity change, negative = inhibition, hits mostly inhibitors; 580,000 compounds, 1.1% hits; AID 1671190, 2021; note: potency is the fitted concentration of half-maximal effect
Target sequence (P18054 whole entry, looked up): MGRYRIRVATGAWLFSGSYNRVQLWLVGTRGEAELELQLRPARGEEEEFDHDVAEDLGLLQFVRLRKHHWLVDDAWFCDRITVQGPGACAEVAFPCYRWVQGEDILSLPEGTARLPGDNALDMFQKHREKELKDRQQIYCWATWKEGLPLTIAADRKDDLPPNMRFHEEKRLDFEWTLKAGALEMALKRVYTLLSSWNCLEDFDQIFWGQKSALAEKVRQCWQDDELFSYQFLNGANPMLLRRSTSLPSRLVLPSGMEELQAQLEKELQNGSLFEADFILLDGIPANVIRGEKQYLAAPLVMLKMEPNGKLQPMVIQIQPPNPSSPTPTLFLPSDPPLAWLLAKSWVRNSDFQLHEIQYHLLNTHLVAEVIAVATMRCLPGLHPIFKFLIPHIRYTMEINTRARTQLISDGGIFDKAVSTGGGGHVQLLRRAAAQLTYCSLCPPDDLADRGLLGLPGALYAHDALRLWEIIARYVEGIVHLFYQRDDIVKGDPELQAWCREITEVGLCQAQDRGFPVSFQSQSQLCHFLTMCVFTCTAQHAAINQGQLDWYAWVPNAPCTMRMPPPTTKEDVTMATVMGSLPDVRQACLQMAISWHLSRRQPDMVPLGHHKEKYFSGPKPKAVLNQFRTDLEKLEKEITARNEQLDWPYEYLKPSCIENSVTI
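Purified human 12hLO (150 nM final) in 25 mM Hepes, 0.01% Triton X-100, pH 7.0 was preincubated 15 min at room temperature with compound. Then 40 uM arachidonic acid was added, 30 min. Hydroperoxide was read by Fe-XO absorbance ratio 573/405 nm.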
TDP1 cell noCPT: qHTS for Inhibitors of human tyrosyl-DNA phosphodiesterase 1 (TDP1): qHTS in cells in absence of CPT. DT40 Tdp1-/- hTDP1 cells, no CPT, ATP luminescence, 48 h. Potency, µM (highest dose often 46.2 µM), inactives show top-dose activity change, negative = growth inhibition, actives largely listed as inhibitors. 420,000 compounds, 15% hits. AID 686978, 2013; note: potency is the fitted concentration of half-maximal effect; nearly all actives have a fitted effect of over 55% in size
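Cells were dispensed at 400 per well, compounds added by pin tool, plates incubated ≥48 hr at 37 °C, then CellTiter-Glo added for 30 min at room temperature before luminescence reading. Line: DT40 Tdp1-/- complemented with hTDP1; camptothecin omitted.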
DT40 TDP1 CPT: qHTS for Inhibitors of human tyrosyl-DNA phosphodiesterase 1 (TDP1): qHTS in cells in presence of CPT | chicken DT40 Tdp1-/-;hTDP1 cells + 20 nM CPT, ATP luminescence, 48 h | Potency, µM (series often up to 46.2 µM), for inactives: at the highest dose activity change, negative = growth inhibition, usual class: inhibitors | 420,000 compounds, 12% hits | AID 686979, 2013; note: potency is the fitted concentration of half-maximal effect; nearly all actives have a fitted effect of over 55% in size
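Chicken DT40 Tdp1-/- cells stably complemented with human TDP1 were seeded at 400 cells/well in medium containing 20 nM camptothecin, exposed to pin-transferred compounds, and grown at 37 °C for at least 48 hr. Viability was read as ATP luminescence.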
HT1080-NT tox: qHTS for induction of synthetic lethality in tumor cells producing 2HG: qHTS for the HT-1080-NT fibrosarcoma cell line; HT-1080-NT fibrosarcoma viability, CellTiter-Glo ATP luminescence, 48 h; Potency, µM (top dose mostly 46.1 µM), for inactives: at the highest dose activity, negative = less viability, most hits filed as cytotoxic; 360,000 compounds, 1.6% hits; AID 686970, 2013;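 note: NT is the 2HG producing partner of a matched IDH1 knockdown line; potency is the fitted concentration of half-maximal effect; 0% = DMSO-treated cells and -100% = media-only wells without cells; nearly all actives have a fitted effect of over 55% in size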
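Toxicity toward the 2HG-producing NT line was scored as %Activity, normalised to DMSO and no-cell wells, from CellTiter-Glo luminescence after 48 hours' treatment.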
IL1B secr inh: qHTS for Inhibitors of Inflammasome Signaling: IL-1-beta AlphaLISA Primary Screen. 360,000 compounds, 4.7% hits. AID 743279, 2014. THP-1 LPS/ATP IL-1B secretion, AlphaLISA, 16 h; active compounds read low. activity change, % at 57.5 µM; in the data active = activity change below about -50%; inconclusive = mostly about -30% to -49%
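THP-1 cells pretreated 1 hr with compounds (up to 57.5 uM final), then stimulated with LPS (250 ng/mL final) plus ATP (1.25 mM final); secreted IL-1B measured by AlphaLISA after 16 hr, decreased signal indicating inhibition.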
Numbers without * were called inactive; ? = inconclusive; . = not tested or not shown; [ ] = remark or other dose. The entries come from a sample that favours hits as a whole. Unless noted, calls come from the whole dose curve; as a rule, active = well fitted curve in the direction sought with a large enough effect; inconclusive = small, poorly fitted or top-dose-only effect, or another doubt; inactive = no such curve, though single readings can be large; an effect the other way counts as inactive or inconclusive. Unless noted, % is set by controls: 0 for no effect and ±100 for the full control effect.

SMILES	HT1080 IDH1KD tx	12-LOX inh	TDP1 cell noCPT	DT40 TDP1 CPT	HT1080-NT tox	IL1B secr inh
NC(=O)CSc1nc2ccc(NC(=O)COc3ccccc3)cc2s1	.	-13%	23µM*	?	.	.
CC(CCc1ccccc1)NC(=O)C1CCN(C(=O)c2sccc2-n2cccc2)CC1 (stereo not drawn)	0%	30%	21µM*	?	7%	-17
CCN(CC)C(=O)Cn1cc(SCC(=O)NC)c2ccccc21	?	-17%	1%	5%	19%	-5
C=CC[C@@H](CC(=O)N[C@H](CO)Cc1ccccc1)C(=O)N[C@H](COC(=O)[C@H](CC=C)CC(=O)OC(C)(C)C)Cc1c[nH]c2ccccc12	?	-3%	?	?	?	-6
O=C(Nc1cccc(S(=O)(=O)N2CCOCC2)c1)c1cn(-c2ccccc2)nc1-c1ccccc1	8%	0%	23µM*	?	2%	-19
Cc1ccc(-c2csc3ncnc(N4CCN(C(=O)c5ccco5)CC4)c23)cc1	?	?	?	?	?	-11
CC1=C(C(N)=O)C(c2cccnc2)n2nc(SCc3ccccc3F)nc2N1 (stereo not drawn)	.	13%	.	.	.	.
O=C(NC1CCCC1)c1ccc2c(c1)N(Cc1ccccc1)C(=O)c1ccccc1S2	.	-29%	?	?	.	.
CCN(CC)C(=O)CSc1nc(-c2ccccc2)c(-c2ccccc2)o1	.	-3%	.	.	.	.
CN(C)c1ccccc1C(=O)N1CCCC(C(=O)c2ccc3ccccc3c2)C1 (stereo not drawn)	-28%	0%	23µM*	?	-23%	-8
CCOC(=O)N(C)c1c(CC)nc2c(OCc3ccc(OC(F)F)cc3)cccn12	2%	-2%	15µM*	?	-20%	-5
CCN1CCN(c2ncnc3scc(-c4ccc(C)c(C)c4)c23)CC1	-27%	-10%	18µM*	?	?	?
COc1ccc(-n2ncc(C(=O)NCCCN3CCCCC3)c2C2CCN(C(=O)OC(C)(C)C)CC2)cc1	.	-17%	18µM*	18µM*	.	.
COCCCNC(=S)Nc1ccc2nc3n(c(=O)c2c1)CCCCC3	-1%	-7%	-2%	-13%	1%	32
CC1=CC(c2ccccc2)=NS(=O)(=O)N1	0%	-14%	-5%	-6%	1%	-104*
CN1c2cc(C(=O)NCc3ccc(F)cc3F)ccc2C(=O)N2CCCCC21 (stereo not drawn)	.	38%	.	.	.	.
CCCc1nnc(NC(=O)CCC(=O)N2CCN(Cc3ccc(C)cc3C)CC2)s1	-12%	-12%	8.2µM*	-22%	-21%	10
O=C(CCc1ncc(-c2ccccc2)o1)NCc1ccccc1Cl	.	8%	.	.	.	.
O=C(CCc1nc(CS(=O)(=O)c2ccc(F)cc2)no1)NCCc1ccccc1Cl	.	3%	.	.	.	.
Cc1ccc(-c2nc(CS(=O)CC(=O)N3CCN(c4ccc(F)cc4)CC3)c(C)o2)cc1 (stereo not drawn)	0%	-5%	15µM*	?	-15%	-27
CC(=O)c1cccc(NS(=O)(=O)c2cc3c(cc2C)NC(=O)CO3)c1	-12%	-25%	-3%	-12%	3%	11
O=C(CCC[C@@H]1[C@H]2CCCN3CCC[C@@H](CN1C(=O)c1cc(F)ccc1F)[C@@H]23)N1CCOCC1	.	33%	.	.	.	.
CCOCCCNC(=S)NNC(=O)CCn1nc(C)c(Br)c1C	2.5µM*	19%	-12%	2%	0.89µM*	0
COc1ccc2c(CN(C)c3ccccc3)cc(=O)oc2c1	-1%	?	?	29µM*	-2%	-3
CCN(CC(=O)Nc1ccccc1C(F)(F)F)C(=O)c1ccc2[nH]c3c(c2c1)CC(C)CC3 (stereo not drawn)	-23%	0%	18µM*	?	-3%	-62*
SMILES	HT1080 IDH1KD tx	12-LOX inh	TDP1 cell noCPT	DT40 TDP1 CPT	HT1080-NT tox	IL1B secr inh
COCCCNC(=O)c1ccc(Cn2c(SCc3ccc(F)cc3)nc3cccnc32)cc1	.	-14%	15µM*	?	.	.
COc1ccc(N=C2NC(=O)/C(=C/c3ccc(O)c(OC)c3)S2)cc1	2%	-18%	?	?	-16%	-67*
COc1ccc(NS(=O)(=O)c2ccc(C)c(C(=O)NC3CCN(Cc4ccccc4)CC3)c2)cc1	-17%	?	?	16µM*	-3%	12
O=C(NCC1COc2ccccc2O1)c1c[nH]c2ccc(S(=O)(=O)N3CCOCC3)cc2c1=O (stereo not drawn)	-7%	118%	13µM*	12µM*	-3%	-4
c1ccc2[nH]c(C3CCC(Cn4cc(-c5cncnc5)nn4)CC3)nc2c1 (stereo not drawn)	.	3%	.	.	.	.
CN(C)S(=O)(=O)c1cc(NC(=O)CN2CCN(c3ccccc3F)CC2)ccc1Cl	-4%	36%	21µM*	?	3%	0
CCN(CC)S(=O)(=O)c1ccc(NC(=O)c2ccccn2)cc1	0%	?	-25%	-27%	-2%	-5
CN(C)c1cccc(-c2cnc(Nc3ccncc3)c3c2CCO3)c1	.	51%[176 µM]	.	.	.	.
COc1cc(C)c2c(c1C)C[C@H](C(C)C(=O)N1CCSCC1)CC2 (stereo partly drawn)	.	-4%[176 µM]	.	.	.	.
C=CCn1c2ccccc2c2nnc(SCCN3CCOCC3)nc21	-3%	?	?	-26%	0%	-71*
CC(Oc1ccc(Cl)cc1Cl)C(=O)Nc1ccc(N2CCN(C)CC2)cc1 (stereo not drawn)	?	?	18µM*	?	?	-27
Nc1ccc[n+](CC(=O)c2ccc(F)cc2)c1	.	.	10µM*	14µM*	.	.
CCOC(=O)c1c(C)oc2nc(C)nc(NCC3CCN(Cc4cc(C)ccc4C)CC3)c12	.	-12%	-20%	-9%	.	.
O=C(NC1CCN(Cc2ccccc2)CC1)c1ccc(I)cc1	.	?	-12%	-22%	.	.
Cc1ccc(NC(=O)CSc2ncc(S(=O)(=O)c3ccc(C(C)C)cc3)c(=O)[nH]2)cc1C	.	45µM*	.	.	.	.
Cc1nc2sc(C(N)=O)c(N)c2c2c1CCCC2	-4%	34%	?	?	-22%	-95*
CN1CCCN(C(c2ccccc2)c2ccc(Cl)cc2)CC1 (stereo not drawn)	18µM*	?	6µM*	?	18µM*	-29
